# Results from PubChem BioAssay (NCATS).
# Values joined by “and” are separate entries in the source; they are usually repeats but may differ in a detail not shown here. Equal values may be shown once. Inconclusive results are not listed. A call without a number means that no potency is given here. More than one record can exist for a structure, and the calls need not agree. Active and inactive are the calls of the source. Calls follow the shape of the dose curve; as a rule, active = well fitted curve in the direction sought with a large enough effect; inconclusive = small, poorly fitted or top-dose-only effect, or another doubt; inactive = no such curve, though single readings can be large; an effect the other way counts as inactive or inconclusive.
# Key:
# TAB109 = assay: qHTS profiling for inhibitors of Plasmodium falciparum proliferation (AID 504749); also: nearly all actives have a fitted effect of over 60% in size; settings: P. falciparum in erythrocytes, SYBR Green DNA, 72 h; series mostly up to 28.7 µM
# How it was run: (§1)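 Quantitative HTS: compounds pinned into medium, infected erythrocytes added (0.3% parasitemia, 2.5% hematocrit), 72 h culture at 37 C under 5% CO2. Saponin/Triton lysis with SYBR Green I, overnight RT, then fluorescence read.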
# TAB113 = assay: as above; settings: P. falciparum in erythrocytes, SYBR Green DNA, 72 h; series mostly up to 28.7 µM
# How it was run: as §1
# TAB165 = assay: as above; settings: P. falciparum in erythrocytes, SYBR Green DNA, 72 h; series mostly up to 28.7 µM
# How it was run: as §1
# W2 = assay: as above; settings: P. falciparum in erythrocytes, SYBR Green DNA, 72 h; series mostly up to 28.7 µM
# How it was run: as §1
# CRL-7250 = normal cell line; assay: Cytotoxic Profiling of Annotated Libraries Using Quantitative High-Throughput Screening (AID 1296008); settings: Five cell lines viability, CellTiter-Glo ATP luminescence, 48-72 h; max response: active compounds read low; also: nearly all actives have a fitted effect of over 60% in size
# How it was run: (§2)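 Compounds were pin-transferred onto cells and incubated 48 or 72 hr at 37 degree Celsius, 95% humidity. CellTiter-Glo was added, plates sat 10 min at room temperature, then ATP-coupled luminescence was imaged as the viability read-out.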
# HaCat [1] = assay: as above; settings: Five cell lines viability, CellTiter-Glo ATP luminescence, 48-72 h; max response: active compounds read low
# How it was run: as §2
# KB-3-1 = assay: as above; settings: Five cell lines viability, CellTiter-Glo ATP luminescence, 48-72 h; max response: active compounds read low
# How it was run: as §2
# NIH3T3 [2] = assay: as above; settings: Five cell lines viability, CellTiter-Glo ATP luminescence, 48-72 h; max response: active compounds read low
# How it was run: as §2
# HACAT [3] = assay: qHTS assay to identify novel small-molecules to repurpose for Merkel cell carcinoma treatment (AID 1296009); settings: MCC and control cell lines, CellTiter-Glo viability, 72 h; also: nearly all actives have a fitted effect of over 60% in size
# How it was run: (§3)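 Viability readout: ATP luminescence (CellTiter-Glo) after 72 hr drug exposure at 37 degree celsius. Dose-response format was 8 points for NPC and 11 points for MIPE; data normalized to in-plate controls.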
# MCC-13 = assay: as above; settings: MCC and control cell lines, CellTiter-Glo viability, 72 h; series mostly up to 46 µM
# How it was run: as §3
# MCC-26 = assay: as above; settings: MCC and control cell lines, CellTiter-Glo viability, 72 h; series mostly up to 46 µM
# How it was run: as §3
# MKL-1 = assay: as above; settings: MCC and control cell lines, CellTiter-Glo viability, 72 h; series mostly up to 46 µM
# How it was run: as §3
# MKL-2 = assay: as above; settings: MCC and control cell lines, CellTiter-Glo viability, 72 h; series mostly up to 46 µM
# How it was run: as §3
# UISO = assay: as above; settings: MCC and control cell lines, CellTiter-Glo viability, 72 h; series mostly up to 46 µM
# How it was run: as §3
# WaGa = assay: as above; settings: MCC and control cell lines, CellTiter-Glo viability, 72 h; series mostly up to 46 µM
# How it was run: as §3
# C33A = assay: Primary qHTS to identify gynecologic anti-cancer compounds using libraries of approved drugs and bioactive compounds (AID 1345084); settings: Gynecologic cancer cell panel viability, ATPlite luminescence, 48 h; series mostly up to 57.5 µM; also: nearly all actives have a fitted effect of over 55% in size
# How it was run: (§4)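 Five-point cytotoxicity, 48 h drug exposure at 37 C, 5% CO2, on cells seeded 16 h beforehand. ATP content read by ATPlite luminescence.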
# HEK293 = assay: Cytotoxic Profiling of Annotated Libraries Using Quantitative High-Throughput Screening (AID 1296008); settings: Five cell lines viability, CellTiter-Glo ATP luminescence, 48-72 h; max response: active compounds read low; also: nearly all actives have a fitted effect of over 60% in size
# How it was run: as §2
# CAOV3 = assay: Primary qHTS to identify gynecologic anti-cancer compounds using libraries of approved drugs and bioactive compounds (AID 1345084); settings: Gynecologic cancer cell panel viability, ATPlite luminescence, 48 h; series mostly up to 57.5 µM; also: nearly all actives have a fitted effect of over 55% in size
# How it was run: as §4
# HEK293T = assay: qHTS assay to identify novel small-molecules to repurpose for Merkel cell carcinoma treatment (AID 1296009); settings: MCC and control cell lines, CellTiter-Glo viability, 72 h; at 44.8 µM (top of the series) unless noted; also: nearly all actives have a fitted effect of over 60% in size
# How it was run: as §3
# NIH3T3 [4] = assay: as above; settings: MCC and control cell lines, CellTiter-Glo viability, 72 h; at 44.8 µM (top of the series) unless noted
# How it was run: as §3
# [5] = at 44.8 µM (top of the series) unless noted
# Potency is read from the fitted curve at half-maximal effect.
smiles,measurement,setting,value
O=C(O)c1cccc(-c2noc(-c3ccccc3F)n2)c1,Potency,TAB109,inactive
same,Potency,TAB113,inactive
same,Potency,TAB165,inactive
same,Potency,W2,inactive
same,outcome,CRL-7250,inactive
same,max response,HaCat [1],-27.5% (inactive) and -24.9% (inactive)
same,outcome,HaCat [1],inactive
same,max response,KB-3-1,-19.9% (inactive) and 8.42% (inactive)
same,max response,NIH3T3 [2],-7.81% (inactive)
same,outcome,HACAT [3]; [5],inactive
same,Potency,MCC-13,inactive
same,Potency,MCC-26,inactive
same,Potency,MKL-1,inactive
same,Potency,MKL-2,inactive
same,Potency,UISO,inactive
same,Potency,WaGa,inactive
same,Potency,C33A,11.2 µM (active) and 12.6 µM (active)
CC(=O)O[C@H]1C(=O)[C@@]2(C)C([C@H](OC(=O)c3ccccc3)[C@]3(O)C[C@H](OC(=O)[C@H](O)[C@@H](NC(=O)c4ccccc4)c4ccccc4)C(C)=C1C3(C)C)[C@]1(OC(C)=O)CO[C@@H]1C[C@@H]2O (some centres not stated),Potency,HEK293,0.0057 µM (active)
same,max response,HEK293,-90.8% (inactive)
same,Potency,KB-3-1,1 nM (active) and 7.2 nM (active)
same,Potency,NIH3T3 [2],5.9 nM (active) and 36 nM (active)
same,Potency,MCC-26,0.0037 µM (active)
same,Potency,MKL-1,inactive
same,Potency,MKL-2,inactive
same,Potency,CAOV3,inactive
O=C1CCc2ccc(OCCCCN3CCN(c4cccc(Cl)c4Cl)CC3)cc2N1,Potency,W2,9.53 µM (active)
same,Potency,HEK293,16.8 µM (active)
same,outcome,HaCat [1],inactive
same,max response,KB-3-1,-20.7% (inactive)
same,max response,NIH3T3 [2],-18.1% (inactive)
same,outcome,HACAT [3]; [5],inactive
same,Potency,MCC-13,inactive
same,Potency,MCC-26,inactive
same,Potency,MKL-1,inactive
same,Potency,UISO,inactive
same,Potency,WaGa,inactive
same,Potency,C33A,inactive
CCCCCCCCOc1ccccc1C(=O)Nc1ccc(C(=O)OCC[N+](C)(CC)CC)cc1,Potency,TAB109,7.94 µM (active)
same,Potency,TAB113,10 µM (active)
same,Potency,TAB165,6.31 µM (active)
same,Potency,W2,6.75 µM (active)
same,max response,CRL-7250,-18.9% (inactive) and -13.2% (inactive)
same,max response,HaCat [1],-9.66% (inactive)
same,max response,KB-3-1,3.44% (inactive)
same,max response,NIH3T3 [2],-11.9% (inactive) and 2.27% (inactive)
same,Potency,MCC-13,inactive
same,Potency,MCC-26,inactive
same,Potency,MKL-2,16.6 µM (active) and 5.96 µM (active)
same,Potency,UISO,15 µM (active)
same,Potency,WaGa,29.9 µM (active)
same,Potency,C33A,inactive
CN(C)CCc1c[nH]c2ccc(Cn3cncn3)cc12,Potency,TAB113,inactive
same,Potency,TAB165,inactive
same,Potency,CRL-7250,1.32 µM (active)
same,Potency,HEK293,0.743 µM (active)
same,Potency,MCC-13,inactive
same,Potency,MCC-26,inactive
same,Potency,MKL-1,inactive
same,Potency,MKL-2,inactive
same,Potency,UISO,inactive
same,Potency,WaGa,inactive
CCCCN(CCCC)CCC(O)c1cc2c(Cl)cc(Cl)cc2c2cc(C(F)(F)F)ccc12 (configuration not stated),Potency,TAB109,0.0071 µM (active)
same,Potency,TAB113,0.0079 µM (active)
same,Potency,TAB165,0.0079 µM (active)
same,Potency,C33A,inactive
O=Nc1c(-c2c(O)[nH]c3cc(Br)ccc23)[nH]c2ccccc12,Potency,HEK293,14.8 µM (active)
same,Potency,HaCat [1],11.8 µM (active)
same,Potency,MCC-13,18.7 µM (active)
same,Potency,MCC-26,16.6 µM (active)
same,Potency,MKL-2,16.6 µM (active)
same,Potency,UISO,0.059 µM (active)
NNc1nncc2ccccc12,Potency,W2,3.22 µM (active)
same,outcome,HACAT [3]; at 17.4 µM (top of the series),inactive
same,outcome,HACAT [3]; at 44.8 µM (top of the series),inactive
same,outcome,HEK293T,inactive [at 17.4 µM]
same,Potency,MCC-13,inactive
same,Potency,MCC-26,inactive
same,Potency,MKL-1,inactive
same,Potency,MKL-2,inactive
same,outcome,NIH3T3 [4],inactive [at 17.4 µM]
same,Potency,UISO,inactive
same,Potency,WaGa,inactive
same,Potency,C33A,inactive
O=c1ccc2ccc(O)c(O)c2o1,outcome,HEK293,inactive
same,outcome,HaCat [1],inactive
same,outcome,KB-3-1,inactive
same,max response,NIH3T3 [2],-1.87% (inactive)
same,outcome,HACAT [3]; [5],inactive
same,outcome,HEK293T,inactive
same,Potency,MCC-13,inactive
same,Potency,MCC-26,inactive
same,Potency,UISO,inactive
COc1c2occc2cc2ccc(=O)oc12,Potency,C33A,inactive
same,Potency,CAOV3,inactive
Cc1cc(O)c2c(c1)C(=O)c1cc(O)cc(O)c1C2=O,outcome,CRL-7250,inactive
same,max response,HaCat [1],-5.49% (inactive)
same,max response,KB-3-1,-3.32% (inactive)
same,max response,NIH3T3 [2],0.664% (inactive)
same,Potency,MCC-13,inactive
same,Potency,MCC-26,inactive
same,Potency,MKL-1,inactive
same,Potency,MKL-2,inactive
same,Potency,UISO,inactive
same,Potency,WaGa,inactive
CC(C)Oc1ccc2c(=O)c(-c3ccccc3)coc2c1,Potency,CAOV3,22.4 µM (active)
C[C@H](Cc1ccc(O)c(O)c1)[C@@H](C)Cc1ccc(O)c(O)c1,outcome,HaCat [1],inactive
same,max response,NIH3T3 [2],-21.7% (inactive)
same,outcome,HACAT [3]; [5],inactive
same,Potency,MCC-13,inactive
same,Potency,MCC-26,inactive
same,Potency,MKL-1,11.8 µM (active)
same,Potency,MKL-2,18.7 µM (active)
same,Potency,WaGa,18.7 µM (active)
Oc1ccc(-c2nc(-c3ccc(F)cc3)c(-c3ccncc3)[nH]2)cc1,max response,CRL-7250,-11.9% (inactive)
same,Potency,HEK293,11.8 µM (active)
same,max response,HaCat [1],-6.19% (inactive)
same,outcome,NIH3T3 [2],inactive
same,Potency,MCC-13,inactive
same,Potency,MCC-26,inactive
same,Potency,MKL-2,20.9 µM (active)
same,outcome,NIH3T3 [4],inactive
same,Potency,UISO,inactive
CN1C(C(=O)Nc2ccccn2)=C(O)c2sccc2S1(=O)=O,Potency,TAB109,inactive
same,Potency,TAB113,inactive
same,Potency,TAB165,inactive
same,Potency,W2,inactive
same,Potency,C33A,inactive
same,Potency,CAOV3,inactive
Cc1cccc(C#Cc2ccccc2)n1,max response,HaCat [1],-25.8% (inactive)
same,max response,KB-3-1,9.05% (inactive)
same,max response,NIH3T3 [2],-0.211% (inactive)
same,Potency,MCC-13,inactive
same,Potency,MCC-26,inactive
same,Potency,MKL-1,inactive
same,Potency,MKL-2,inactive
same,Potency,UISO,inactive
same,Potency,WaGa,inactive
CC(C)c1nc(CN(C)C(=O)N[C@H](C(=O)N[C@@H](Cc2ccccc2)C[C@H](O)[C@H](Cc2ccccc2)NC(=O)OCc2cncs2)C(C)C)cs1,max response,CRL-7250,-16.9% (inactive) and 0.649% (inactive) and -2.4% (inactive)
same,max response,HaCat [1],-41.4% (inactive) and 3.85% (inactive)
same,outcome,HaCat [1],inactive
same,max response,NIH3T3 [2],-19.1% (inactive) and 3.76% (inactive)
same,outcome,NIH3T3 [2],inactive
same,outcome,HACAT [3]; [5],inactive
same,Potency,MCC-13,inactive
same,Potency,MCC-26,inactive
same,Potency,MKL-1,inactive
same,Potency,MKL-2,inactive
same,outcome,NIH3T3 [4],inactive
same,Potency,UISO,inactive
same,Potency,WaGa,inactive
same,Potency,C33A,inactive
Nc1nc(Cl)nc2c1ncn2[C@H]1C[C@H](O)[C@@H](CO)O1,Potency,TAB109,inactive
same,Potency,TAB113,inactive
same,Potency,TAB165,inactive
same,Potency,HEK293,2.35 µM (active)
same,Potency,HaCat [1],1.32 µM (active)
same,Potency,NIH3T3 [2],935 nM (active)
same,Potency,MCC-26,inactive
same,Potency,MKL-1,0.418 µM (active)
same,Potency,MKL-2,0.418 µM (active)
same,Potency,UISO,0.372 µM (active)
same,Potency,WaGa,0.418 µM (active)
